Assays:
[1] = biological target: Serine/threonine-protein kinase 4 (Homo sapiens) (UniProt Q13043); conditions: at 0.1 µM
[2] = biological target: Serine/threonine-protein kinase 4 (Homo sapiens) (UniProt Q13043); conditions: at 1 µM
[3] = biological target: Serine/threonine-protein kinase 3 (Homo sapiens) (UniProt Q13188); conditions: at 0.1 µM
[4] = biological target: Serine/threonine-protein kinase 3 (Homo sapiens) (UniProt Q13188); conditions: at 1 µM
[5] = biological target: Serine/threonine-protein kinase 26 (Homo sapiens) (UniProt Q9P289); conditions: at 0.1 µM
[6] = biological target: Serine/threonine-protein kinase 26 (Homo sapiens) (UniProt Q9P289); conditions: at 1 µM
[7] = biological target: Serine/threonine-protein kinase PAK 1 (Homo sapiens) (UniProt Q13153); conditions: at 0.1 µM
[8] = biological target: Serine/threonine-protein kinase PAK 1 (Homo sapiens) (UniProt Q13153); conditions: at 1 µM
[9] = biological target: Serine/threonine-protein kinase PAK 2 (Homo sapiens) (UniProt Q13177); conditions: at 0.1 µM
[10] = biological target: Serine/threonine-protein kinase PAK 2 (Homo sapiens) (UniProt Q13177); conditions: at 1 µM
[11] = biological target: Serine/threonine-protein kinase PAK 3 (Homo sapiens) (UniProt O75914); conditions: at 0.1 µM
[12] = biological target: Serine/threonine-protein kinase PAK 3 (Homo sapiens) (UniProt O75914); conditions: at 1 µM
[13] = biological target: Serine/threonine-protein kinase PAK 5 (Homo sapiens) (UniProt Q9P286); conditions: at 0.1 µM
[14] = biological target: Serine/threonine-protein kinase PAK 5 (Homo sapiens) (UniProt Q9P286); conditions: at 1 µM
[15] = biological target: Serine/threonine-protein kinase PAK 6 (Homo sapiens) (UniProt Q9NQU5); conditions: at 0.1 µM
[16] = biological target: Serine/threonine-protein kinase PAK 6 (Homo sapiens) (UniProt Q9NQU5); conditions: at 1 µM
[17] = tested on: Tyrosine-protein kinase ABL1 (Homo sapiens), P00519 [E255K]; conditions: at 0.1 µM
[18] = tested on: Tyrosine-protein kinase ABL1 (Homo sapiens), P00519 [E255K]; conditions: at 1 µM
[19] = tested on: Tyrosine-protein kinase ABL1 (Homo sapiens), P00519 [H396P]; conditions: at 0.1 µM
[20] = tested on: Tyrosine-protein kinase ABL1 (Homo sapiens), P00519 [H396P]; conditions: at 1 µM
[21] = tested on: Tyrosine-protein kinase ABL1 (Homo sapiens), P00519 [M351T]; conditions: at 0.1 µM
[22] = tested on: Tyrosine-protein kinase ABL1 (Homo sapiens), P00519 [M351T]; conditions: at 1 µM
[23] = tested on: Tyrosine-protein kinase ABL1 (Homo sapiens), P00519 [Q252H]; conditions: at 0.1 µM
[24] = tested on: Tyrosine-protein kinase ABL1 (Homo sapiens), P00519 [Q252H]; conditions: at 1 µM
[25] = tested on: Tyrosine-protein kinase ABL1 (Homo sapiens), P00519 [T315I]; conditions: at 0.1 µM
[26] = tested on: Tyrosine-protein kinase ABL1 (Homo sapiens), P00519 [T315I]; conditions: at 1 µM
[27] = tested on: Tyrosine-protein kinase ABL1 (Homo sapiens), P00519 [Y253F]; conditions: at 0.1 µM
[28] = tested on: Tyrosine-protein kinase ABL1 (Homo sapiens), P00519 [Y253F]; conditions: at 1 µM
[29] = biological target: Tyrosine-protein kinase ABL1 (Homo sapiens) (UniProt P00519); conditions: at 0.1 µM
[30] = biological target: Tyrosine-protein kinase ABL1 (Homo sapiens) (UniProt P00519); conditions: at 1 µM
[31] = biological target: ALK tyrosine kinase receptor (Homo sapiens) (UniProt Q9UM73); conditions: at 0.1 µM
[32] = biological target: ALK tyrosine kinase receptor (Homo sapiens) (UniProt Q9UM73); conditions: at 1 µM
[33] = biological target: Tyrosine-protein kinase ABL2 (Homo sapiens) (UniProt P42684); conditions: at 0.1 µM
[34] = biological target: Tyrosine-protein kinase ABL2 (Homo sapiens) (UniProt P42684); conditions: at 1 µM
[35] = biological target: Tyrosine-protein kinase receptor UFO (Homo sapiens) (UniProt P30530); conditions: at 0.1 µM
[36] = biological target: Tyrosine-protein kinase receptor UFO (Homo sapiens) (UniProt P30530); conditions: at 1 µM
[37] = biological target: Tyrosine-protein kinase Blk (Homo sapiens) (UniProt P51451); conditions: at 0.1 µM
[38] = biological target: Tyrosine-protein kinase Blk (Homo sapiens) (UniProt P51451); conditions: at 1 µM
[39] = biological target: Cytoplasmic tyrosine-protein kinase BMX (Homo sapiens) (UniProt P51813); conditions: at 0.1 µM
[40] = biological target: Cytoplasmic tyrosine-protein kinase BMX (Homo sapiens) (UniProt P51813); conditions: at 1 µM
[41] = biological target: Protein-tyrosine kinase 6 (Homo sapiens) (UniProt Q13882); conditions: at 0.1 µM
[42] = biological target: Protein-tyrosine kinase 6 (Homo sapiens) (UniProt Q13882); conditions: at 1 µM
[43] = biological target: Tyrosine-protein kinase BTK (Homo sapiens) (UniProt Q06187); conditions: at 0.1 µM
[44] = biological target: Tyrosine-protein kinase BTK (Homo sapiens) (UniProt Q06187); conditions: at 1 µM
[45] = biological target: Tyrosine-protein kinase CSK (Homo sapiens) (UniProt P41240); conditions: at 0.1 µM
[46] = biological target: Tyrosine-protein kinase CSK (Homo sapiens) (UniProt P41240); conditions: at 1 µM
[47] = biological target: Discoidin domain-containing receptor 2 (Homo sapiens) (UniProt Q16832); conditions: at 0.1 µM
[48] = biological target: Discoidin domain-containing receptor 2 (Homo sapiens) (UniProt Q16832); conditions: at 1 µM
[49] = biological target: Epidermal growth factor receptor (Homo sapiens) (UniProt P00533); conditions: at 0.1 µM
[50] = biological target: Epidermal growth factor receptor (Homo sapiens) (UniProt P00533); conditions: at 1 µM
[51] = tested on: Epidermal growth factor receptor (Homo sapiens), P00533 [L858R]; conditions: at 0.1 µM
[52] = tested on: Epidermal growth factor receptor (Homo sapiens), P00533 [L858R]; conditions: at 1 µM
[53] = tested on: Epidermal growth factor receptor (Homo sapiens), P00533 [L861Q]; conditions: at 0.1 µM
[54] = tested on: Epidermal growth factor receptor (Homo sapiens), P00533 [L861Q]; conditions: at 1 µM
[55] = tested on: Epidermal growth factor receptor (Homo sapiens), P00533 [T790M]; conditions: at 0.1 µM
[56] = tested on: Epidermal growth factor receptor (Homo sapiens), P00533 [T790M]; conditions: at 1 µM

Sequence of Serine/threonine-protein kinase PAK 6 (Homo sapiens) (Q9NQU5 whole entry, looked up): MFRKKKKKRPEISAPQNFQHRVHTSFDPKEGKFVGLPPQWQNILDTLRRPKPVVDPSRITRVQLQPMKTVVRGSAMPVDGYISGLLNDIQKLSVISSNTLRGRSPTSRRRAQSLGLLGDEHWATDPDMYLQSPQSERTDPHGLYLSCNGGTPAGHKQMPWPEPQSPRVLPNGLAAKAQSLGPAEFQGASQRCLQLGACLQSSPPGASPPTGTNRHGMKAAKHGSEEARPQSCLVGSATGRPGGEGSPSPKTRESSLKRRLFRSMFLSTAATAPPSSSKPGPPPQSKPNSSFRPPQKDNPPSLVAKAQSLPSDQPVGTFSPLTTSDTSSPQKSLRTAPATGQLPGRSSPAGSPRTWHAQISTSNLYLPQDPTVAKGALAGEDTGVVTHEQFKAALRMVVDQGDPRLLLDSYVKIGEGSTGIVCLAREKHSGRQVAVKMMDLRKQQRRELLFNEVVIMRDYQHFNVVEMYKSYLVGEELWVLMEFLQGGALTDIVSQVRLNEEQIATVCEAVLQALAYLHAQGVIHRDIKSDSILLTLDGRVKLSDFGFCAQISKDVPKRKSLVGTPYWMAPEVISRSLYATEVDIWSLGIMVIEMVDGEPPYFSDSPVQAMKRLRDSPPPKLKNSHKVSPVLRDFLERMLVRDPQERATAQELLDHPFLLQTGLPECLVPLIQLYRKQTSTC
Sequence of Serine/threonine-protein kinase PAK 3 (Homo sapiens) (O75914 whole entry, looked up): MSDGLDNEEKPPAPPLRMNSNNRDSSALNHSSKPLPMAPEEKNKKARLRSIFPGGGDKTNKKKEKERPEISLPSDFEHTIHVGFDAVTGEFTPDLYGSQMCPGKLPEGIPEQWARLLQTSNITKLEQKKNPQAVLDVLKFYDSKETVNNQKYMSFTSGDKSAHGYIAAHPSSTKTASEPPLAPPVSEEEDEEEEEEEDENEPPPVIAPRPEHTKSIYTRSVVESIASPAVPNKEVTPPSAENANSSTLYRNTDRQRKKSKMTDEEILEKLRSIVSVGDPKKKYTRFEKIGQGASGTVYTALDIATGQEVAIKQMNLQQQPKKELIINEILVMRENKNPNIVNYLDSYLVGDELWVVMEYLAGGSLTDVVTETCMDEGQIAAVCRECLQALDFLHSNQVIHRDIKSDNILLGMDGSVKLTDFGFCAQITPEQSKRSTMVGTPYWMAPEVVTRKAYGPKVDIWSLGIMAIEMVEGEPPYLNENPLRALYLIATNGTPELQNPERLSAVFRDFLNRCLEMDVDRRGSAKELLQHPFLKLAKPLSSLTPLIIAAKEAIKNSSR
Sequence of Serine/threonine-protein kinase 3 (Homo sapiens) (Q13188 whole entry): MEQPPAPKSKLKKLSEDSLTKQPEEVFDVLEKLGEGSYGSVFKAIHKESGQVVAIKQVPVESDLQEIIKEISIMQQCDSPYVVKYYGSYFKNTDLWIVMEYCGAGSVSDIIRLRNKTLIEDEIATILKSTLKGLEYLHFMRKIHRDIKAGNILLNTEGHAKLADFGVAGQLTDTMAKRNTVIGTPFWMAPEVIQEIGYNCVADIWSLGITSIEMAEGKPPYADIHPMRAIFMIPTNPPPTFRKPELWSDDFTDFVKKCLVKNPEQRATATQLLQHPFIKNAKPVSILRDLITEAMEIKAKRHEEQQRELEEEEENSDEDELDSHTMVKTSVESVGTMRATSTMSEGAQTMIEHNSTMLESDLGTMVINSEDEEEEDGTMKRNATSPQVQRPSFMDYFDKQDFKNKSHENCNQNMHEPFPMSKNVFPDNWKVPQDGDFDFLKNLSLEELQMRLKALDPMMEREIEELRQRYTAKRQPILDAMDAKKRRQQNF
Sequence of Tyrosine-protein kinase ABL2 (Homo sapiens) (P42684 whole entry): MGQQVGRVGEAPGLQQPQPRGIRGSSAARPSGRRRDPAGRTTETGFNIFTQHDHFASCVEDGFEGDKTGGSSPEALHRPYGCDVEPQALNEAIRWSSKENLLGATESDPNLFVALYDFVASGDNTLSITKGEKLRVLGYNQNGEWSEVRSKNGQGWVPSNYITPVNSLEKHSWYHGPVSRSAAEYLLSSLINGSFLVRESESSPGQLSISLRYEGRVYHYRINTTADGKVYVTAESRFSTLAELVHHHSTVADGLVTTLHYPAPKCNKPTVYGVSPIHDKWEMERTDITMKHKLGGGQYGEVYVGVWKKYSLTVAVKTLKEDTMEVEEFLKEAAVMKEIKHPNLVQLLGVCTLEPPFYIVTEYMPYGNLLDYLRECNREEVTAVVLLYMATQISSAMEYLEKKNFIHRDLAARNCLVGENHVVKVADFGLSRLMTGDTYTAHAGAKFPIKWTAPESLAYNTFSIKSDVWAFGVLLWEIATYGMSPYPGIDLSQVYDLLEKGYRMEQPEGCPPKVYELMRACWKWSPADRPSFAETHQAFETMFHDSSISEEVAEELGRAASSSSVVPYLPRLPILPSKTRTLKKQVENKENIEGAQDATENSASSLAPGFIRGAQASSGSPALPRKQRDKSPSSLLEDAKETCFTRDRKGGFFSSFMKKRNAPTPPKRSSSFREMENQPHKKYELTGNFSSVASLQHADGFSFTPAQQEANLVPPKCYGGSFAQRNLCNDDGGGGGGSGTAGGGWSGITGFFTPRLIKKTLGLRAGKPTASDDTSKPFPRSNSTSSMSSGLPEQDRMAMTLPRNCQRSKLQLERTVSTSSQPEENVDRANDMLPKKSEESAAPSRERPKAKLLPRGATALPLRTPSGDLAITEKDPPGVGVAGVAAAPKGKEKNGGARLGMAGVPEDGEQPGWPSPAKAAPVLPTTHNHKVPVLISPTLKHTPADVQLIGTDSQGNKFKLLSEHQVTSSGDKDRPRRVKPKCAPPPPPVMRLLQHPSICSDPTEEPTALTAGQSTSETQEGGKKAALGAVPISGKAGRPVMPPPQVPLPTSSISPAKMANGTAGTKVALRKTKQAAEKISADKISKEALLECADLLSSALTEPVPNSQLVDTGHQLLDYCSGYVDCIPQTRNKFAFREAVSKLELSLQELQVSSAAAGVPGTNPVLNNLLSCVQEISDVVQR
Sequence of Tyrosine-protein kinase Blk (Homo sapiens) (P51451 2-505 limits assumed): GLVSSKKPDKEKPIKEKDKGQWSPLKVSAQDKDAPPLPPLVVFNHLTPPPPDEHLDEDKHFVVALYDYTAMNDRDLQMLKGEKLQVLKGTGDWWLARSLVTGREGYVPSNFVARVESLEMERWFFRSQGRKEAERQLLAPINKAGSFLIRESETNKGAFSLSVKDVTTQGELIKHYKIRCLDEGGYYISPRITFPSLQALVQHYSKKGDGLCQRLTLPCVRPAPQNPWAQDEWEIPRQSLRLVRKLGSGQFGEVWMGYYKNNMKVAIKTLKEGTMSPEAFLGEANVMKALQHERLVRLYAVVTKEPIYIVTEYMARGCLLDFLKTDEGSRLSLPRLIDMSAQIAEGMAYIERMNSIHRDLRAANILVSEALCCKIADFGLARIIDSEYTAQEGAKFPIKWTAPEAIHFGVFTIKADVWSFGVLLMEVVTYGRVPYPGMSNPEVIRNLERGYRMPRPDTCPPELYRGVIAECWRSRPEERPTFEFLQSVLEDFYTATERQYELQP
Sequence of Serine/threonine-protein kinase PAK 2 (Homo sapiens) (Q13177 whole entry): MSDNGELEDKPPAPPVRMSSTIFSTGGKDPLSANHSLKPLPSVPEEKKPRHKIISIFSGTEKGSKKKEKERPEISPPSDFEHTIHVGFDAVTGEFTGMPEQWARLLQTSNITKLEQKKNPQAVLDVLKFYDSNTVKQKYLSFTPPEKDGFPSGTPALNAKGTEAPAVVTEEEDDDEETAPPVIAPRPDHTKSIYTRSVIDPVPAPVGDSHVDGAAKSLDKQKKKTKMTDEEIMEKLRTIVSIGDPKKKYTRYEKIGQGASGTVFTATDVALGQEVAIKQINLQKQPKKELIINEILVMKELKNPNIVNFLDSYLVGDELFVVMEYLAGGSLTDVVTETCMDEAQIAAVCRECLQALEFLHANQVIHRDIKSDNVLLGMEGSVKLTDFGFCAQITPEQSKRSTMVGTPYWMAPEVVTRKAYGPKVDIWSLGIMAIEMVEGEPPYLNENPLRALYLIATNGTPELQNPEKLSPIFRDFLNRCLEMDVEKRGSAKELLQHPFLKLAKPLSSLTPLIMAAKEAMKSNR
Sequence of Discoidin domain-containing receptor 2 (Homo sapiens) (Q16832 whole entry, the tested form may be a part): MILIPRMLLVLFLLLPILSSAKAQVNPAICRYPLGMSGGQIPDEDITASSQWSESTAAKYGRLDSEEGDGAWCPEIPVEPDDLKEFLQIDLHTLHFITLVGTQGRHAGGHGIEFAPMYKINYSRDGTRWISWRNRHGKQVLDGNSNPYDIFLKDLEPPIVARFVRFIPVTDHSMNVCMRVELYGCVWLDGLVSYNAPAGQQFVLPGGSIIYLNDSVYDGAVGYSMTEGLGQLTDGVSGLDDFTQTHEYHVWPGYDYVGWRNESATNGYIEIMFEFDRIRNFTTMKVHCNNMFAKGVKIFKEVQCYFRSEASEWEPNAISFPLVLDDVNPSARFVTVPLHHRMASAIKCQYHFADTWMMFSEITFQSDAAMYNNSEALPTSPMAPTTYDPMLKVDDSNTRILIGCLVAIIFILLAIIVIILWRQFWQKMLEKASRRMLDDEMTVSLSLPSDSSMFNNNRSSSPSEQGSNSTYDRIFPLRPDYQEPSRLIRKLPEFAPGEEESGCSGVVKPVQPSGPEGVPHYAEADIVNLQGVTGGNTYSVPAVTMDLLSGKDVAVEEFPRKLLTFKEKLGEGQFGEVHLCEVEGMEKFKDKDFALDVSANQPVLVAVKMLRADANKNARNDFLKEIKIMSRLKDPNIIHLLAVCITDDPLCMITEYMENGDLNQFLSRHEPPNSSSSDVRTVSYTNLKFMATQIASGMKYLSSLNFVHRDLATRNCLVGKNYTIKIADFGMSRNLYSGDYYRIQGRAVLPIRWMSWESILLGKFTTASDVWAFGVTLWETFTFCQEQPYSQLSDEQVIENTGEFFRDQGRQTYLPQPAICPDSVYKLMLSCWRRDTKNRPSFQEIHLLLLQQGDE

SMILES: CNC(=O)Oc1cc(C)c(/C=C/c2cncc(C(=O)NC)c2)c(C)c1
- inhibition [1]: 4.28%
- inhibition [2]: 7.77%
- inhibition [3]: 4.88%
- inhibition [4]: 4.5%
- inhibition [5]: -0.01%
- inhibition [6]: -0.02%
- inhibition [7]: 3.48%
- inhibition [8]: 5.41%
- inhibition [9]: 1.99%
- inhibition [10]: 1.98%
- inhibition [11]: 1.98%
- inhibition [12]: 3.68%
- inhibition [13]: -4.59%
- inhibition [14]: -1.52%
- inhibition [15]: 5.83%
- inhibition [16]: -0.24%
- inhibition [17]: 7.72%
- inhibition [18]: 50.5%
- inhibition [19]: 17.9%
- inhibition [20]: 66.5%
- inhibition [21]: 18.4%
- inhibition [22]: 65%
- inhibition [23]: 14.5%
- inhibition [24]: 58.6%
- inhibition [25]: 1.76%
- inhibition [26]: 3.56%
- inhibition [27]: 23%
- inhibition [28]: 69.2%
- inhibition [29]: 12.9%
- inhibition [30]: 55.8%
- inhibition [31]: 2.46%
- inhibition [32]: 14.2%
- inhibition [33]: 9.35%
- inhibition [34]: 64.3%
- inhibition [35]: -1.68%
- inhibition [36]: 1.31%
- inhibition [37]: 2.38%
- inhibition [38]: 17.7%
- inhibition [39]: 6.61%
- inhibition [40]: 48.2%
- inhibition [41]: 17.1%
- inhibition [42]: 66.2%
- inhibition [43]: 3.71%
- inhibition [44]: 7.17%
- inhibition [45]: 7.8%
- inhibition [46]: 23%
- inhibition [47]: 1.69%
- inhibition [48]: 4.31%
- inhibition [49]: 1.01%
- inhibition [50]: 3.7%
- inhibition [51]: 1.37%
- inhibition [52]: 18.1%
- inhibition [53]: 1.07%
- inhibition [54]: 2.38%
- inhibition [55]: 0.88%
- inhibition [56]: 0.02%

Reference: ChEMBL document CHEMBL1961873, “Compounds: GSK PKIS; Assays: Nanosyn kinase panel” (2012)
